DT40 TDP1 no CPT: qHTS for Inhibitors of human tyrosyl-DNA phosphodiesterase 1 (TDP1): qHTS in cells in absence of CPT | actives 15% (n = 420,000) | DT40 Tdp1-/- hTDP1 cells, no CPT, ATP luminescence, 48 h | Potency, µM (series often up to 46.2 µM), inactives show at the highest dose activity change, negative = growth inhibition, actives largely listed as inhibitors; further: nearly all actives have a fitted effect of over 55% in size
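Compound effects on proliferation are scored in DT40 Tdp1-/-;hTDP1 cells in the absence of CPT. ATP levels (CellTiter-Glo luminescence) are recorded after a ≥48 hr, 37 °C incubation.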
DT40 TDP1 CPT: growth inhibition of DT40 Tdp1-/-;hTDP1 cells with camptothecin (screen for TDP1 inhibitors). chicken DT40 Tdp1-/-;hTDP1 cells + 20 nM CPT, ATP luminescence, 48 h. Potency, µM (series often up to 46.2 µM), for the others: at the highest dose activity change, negative = growth inhibition, actives largely listed as inhibitors. actives 12% (n = 420,000). AID 686979; further: nearly all actives have a fitted effect of over 55% in size
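Chicken DT40 Tdp1-/- cells stably complemented with human TDP1 were seeded at 400 cells/well in medium containing 20 nM camptothecin, exposed to pin-transferred compounds, and grown at 37 °C for at least 48 hr. Viability was read as ATP luminescence.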
HT1080 IDH1KD tx: HT-1080 IDH1 knockdown cell toxicity (counter line); HT-1080 IDH1 knockdown viability, ATP luminescence, 48 h; actives 2% (n = 360,000); Potency, µM (titrated, usually from 46.1 µM), for inactives: at the highest dose activity, negative = toxicity, usual class: cytotoxic;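 further: 0% = DMSO wells and -100% = cell-free medium wells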
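Assay cells: HT-1080 with IDH1 knockdown, 750 per well, RPMI/5% FBS. Exposure: 48 h at 37 °C following 2 h pre-incubation. Read: CellTiter-Glo luminescence; fitted concentration-response, curve class assigned.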
KB-3-1 cytotox: KB-3-1 parental cell cytotoxicity; Potency, µM (top dose mostly 46.1 µM), most hits filed as cytotoxic; actives 1.4% (n = 400,000); KB-3-1 viability, CellTiter-Glo ATP luminescence, 72 h; further: nearly all actives have a fitted effect of over 60% in size
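Cytotoxicity in the drug-sensitive parental line KB-3-1 was scored as loss of CellTiter-Glo luminescence following 72 h incubation with compound. Values come from curve fitting of normalized concentration-response data.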
KB-V1 MDR tox: KB-V1 MDR subline cytotoxicity | KB-V1 MDR cells viability, CellTiter-Glo, 72 h | Potency, µM (doses to about 46.1 µM), hits mostly cytotoxic | actives 3.4% (n = 400,000) | AID 1347076; further: nearly all actives have a fitted effect of over 60% in size
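KB-V1, DMEM (no phenol red) + 10% FBS; cpd pin-transferred, titration series; 72 h, 37 degrees C; CellTiter-Glo, luminescence. Data normalized, curve-fit.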
HT1080NT lethal: kills 2HG-producing HT-1080-NT fibrosarcoma cells; HT-1080-NT fibrosarcoma viability, CellTiter-Glo ATP luminescence, 48 h; Potency, µM (doses to about 46.1 µM), inactives show at the top dose activity, negative = less viability, usual class: cytotoxic; actives 1.6% (n = 360,000);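 further: NT is the 2HG producing partner of a matched IDH1 knockdown line; 0% = DMSO-treated cells and -100% = media-only wells without cells; nearly all actives have a fitted effect of over 55% in size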
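HT-1080-NT fibrosarcoma cells (2HG-overproducing), 750 cells/well in RPMI with 5% FBS, dosed after 2 h and incubated 48 h at 37C. CellTiter-Glo luminescence normalized to DMSO and no-cell wells; concentration-response curves fitted and classed.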
* = called active by the depositor. Hits are enriched below; roughly 19% of the tested compounds scored in any of these assays. The call rests on the fitted dose curve; in most records, active means well fitted curve in the direction sought with a large enough effect; inconclusive means small, poorly fitted or top-dose-only effect, or another doubt; inactive means no such curve, though single readings can be large; an effect the other way counts as inactive or inconclusive. Unless noted, on the % scale 0 is the no-effect control and ±100 the full control effect; potency means the concentration at half of the fitted maximal effect.

`O=C(CSc1ccccc1C(=O)O)Nc1ccc2c(c1)OCO2` gave DT40 TDP1 no CPT 28.0%, DT40 TDP1 CPT -5.4%, HT1080 IDH1KD tx 2.0%, KB-3-1 cytotox inactive, KB-V1 MDR tox inconclusive and HT1080NT lethal 0.1%.
`Cc1nc2cc(-c3sccc3-n3cccc3)nn2c(C)c1C` gave DT40 TDP1 no CPT 0.2%, DT40 TDP1 CPT -28.2%, HT1080 IDH1KD tx 8.7%, KB-3-1 cytotox inactive, KB-V1 MDR tox 16.4µM* and HT1080NT lethal 12.7%.
Cc1nc2ccccc2n1-c1nc(-c2ccco2)cc(C(F)(F)F)n1 was read as DT40 TDP1 no CPT 2.91µM*, DT40 TDP1 CPT 3.66µM*, HT1080 IDH1KD tx 5.62µM*, KB-3-1 cytotox inactive, KB-V1 MDR tox inactive and HT1080NT lethal 5.62µM*.
Cc1cnc(CNc2cc(-c3ccccc3C)ncn2)cn1 was read as DT40 TDP1 no CPT -4.3% and DT40 TDP1 CPT 1.0%.
For Cc1ccc(-n2nc3ccc(NC(=O)/C=C/c4ccco4)cc3n2)cc1 the results were DT40 TDP1 no CPT inconclusive, DT40 TDP1 CPT 20.6µM*, HT1080 IDH1KD tx -0.3%, KB-3-1 cytotox inactive, KB-V1 MDR tox inconclusive and HT1080NT lethal 4.0%.
For COc1ccccc1-c1csc2ncnc(Sc3nnnn3C)c12 the results were KB-3-1 cytotox inconclusive and KB-V1 MDR tox inactive.
`C[C@H](NC(N)=O)C(=O)Nc1ccc(N2CCOCC2)c(S(=O)(=O)Nc2ccc(Cl)cc2)c1` gave DT40 TDP1 no CPT inconclusive, DT40 TDP1 CPT 20.6µM*, HT1080 IDH1KD tx 6.1%, KB-3-1 cytotox inactive, KB-V1 MDR tox inactive and HT1080NT lethal 5.7%.
Screening CCOCCCNC(=O)C(c1ccccc1)N(Cc1cccs1)C(=O)c1ccc(NC(C)=O)cc1 (configuration not stated) returned DT40 TDP1 no CPT 16.4µM*, DT40 TDP1 CPT inconclusive, KB-3-1 cytotox inactive and KB-V1 MDR tox inactive.
Screening COc1ccc(NS(=O)(=O)c2cc(NC(=O)c3ccc(Cl)cc3)ccc2N2CCOCC2)cc1 returned DT40 TDP1 no CPT 2.31µM*, DT40 TDP1 CPT 2.59µM*, HT1080 IDH1KD tx 2.59µM*, KB-3-1 cytotox inconclusive, KB-V1 MDR tox 5.8µM* and HT1080NT lethal 2.31µM*.
For O=C(NCc1cccs1)c1cc(-c2ccccc2)nn1CC1CC(c2cccc([N+](=O)[O-])c2)=NO1 (configuration not stated) the results were DT40 TDP1 no CPT 14.6µM*, DT40 TDP1 CPT 16.4µM*, HT1080 IDH1KD tx -5.6%, KB-3-1 cytotox inactive, KB-V1 MDR tox inactive and HT1080NT lethal -11.6%.
`COc1ccc(Nc2c(-c3ccsc3)nc3nc(C)cc(C)n23)cc1` gave DT40 TDP1 no CPT inconclusive, DT40 TDP1 CPT inconclusive, KB-3-1 cytotox inactive and KB-V1 MDR tox inactive.
For CC(=O)N1c2ccc(S(=O)(=O)NCC3CCC(C(=O)Nc4cccc(C)c4)CC3)cc2CC1C (configuration not stated) the results were DT40 TDP1 no CPT 14.6µM* and DT40 TDP1 CPT 16.4µM*.
For O=S(=O)(c1ccc2ccccc2c1)n1nc(-c2ccco2)nc1NCc1ccc(F)cc1 the results were DT40 TDP1 no CPT -27.1% and DT40 TDP1 CPT 0.7%.
Cn1c(=O)cc(OCCCC(=O)NCc2ccccn2)c2ccccc21 was read as DT40 TDP1 no CPT 0.0%, DT40 TDP1 CPT -13.4%, HT1080 IDH1KD tx -9.7%, KB-3-1 cytotox inactive, KB-V1 MDR tox inactive and HT1080NT lethal -2.6%.
For Cc1ccccc1-n1c(SCC(=O)N2CCCC2)nnc1-c1ccccn1 the results were DT40 TDP1 no CPT -12.5%, DT40 TDP1 CPT -3.1%, HT1080 IDH1KD tx -5.7%, KB-3-1 cytotox inactive, KB-V1 MDR tox inactive and HT1080NT lethal -3.8%.
For CCCCNc1ccc(C(CC(N)=O)NC(=O)c2cc(C)cc(C)c2)cc1[N+](=O)[O-] (configuration not stated) the results were DT40 TDP1 no CPT -8.8%, DT40 TDP1 CPT 0.6%, HT1080 IDH1KD tx 9.0%, KB-3-1 cytotox inactive, KB-V1 MDR tox inactive and HT1080NT lethal 14.6%.
COc1ccc(Nc2nc(-c3sc(C)nc3C)cs2)c(OC)c1 was read as DT40 TDP1 no CPT 8.2µM*, DT40 TDP1 CPT 6.51µM*, HT1080 IDH1KD tx 16.4µM*, KB-3-1 cytotox 7.31µM*, KB-V1 MDR tox inconclusive and HT1080NT lethal inconclusive.
`CCOC(=O)c1cccc(NC(=O)Cn2ncc3c(=O)oc4ccccc4c32)c1` gave DT40 TDP1 no CPT -15.6%, DT40 TDP1 CPT 2.0%, KB-3-1 cytotox inactive and KB-V1 MDR tox inactive.
Screening Cc1sc2nc(C(C)C)nc(SCC(=O)N3c4ccccc4CC3C)c2c1C (configuration not stated) returned DT40 TDP1 no CPT inconclusive, DT40 TDP1 CPT inconclusive, HT1080 IDH1KD tx 16.7%, KB-3-1 cytotox inactive, KB-V1 MDR tox 18.4µM* and HT1080NT lethal 8.0%.
CCC(C(=O)Nc1ccc(C(C)=O)cc1)n1c(C)c2cnn(-c3ccccc3)c(=O)c2c1C (configuration not stated) was read as DT40 TDP1 no CPT inconclusive, DT40 TDP1 CPT 23.1µM*, KB-3-1 cytotox inactive and KB-V1 MDR tox inactive.
For CCOC(=O)c1cn(-c2ccccc2)nc1-c1ccncc1 the results were DT40 TDP1 no CPT 1.7%, DT40 TDP1 CPT -3.7%, HT1080 IDH1KD tx -0.2%, KB-3-1 cytotox inconclusive, KB-V1 MDR tox 18.4µM* and HT1080NT lethal -0.5%.
O=C(O[C@H]1[C@H](Cc2ccccc2)NS(=O)(=O)[C@H]2CC3C=C[C@]12O3)c1ccc(Br)cc1 was read as DT40 TDP1 no CPT inconclusive, DT40 TDP1 CPT inconclusive, KB-3-1 cytotox inactive and KB-V1 MDR tox inconclusive.
For COc1cc2c(cc1NC(=O)COC(=O)CNC(=O)c1ccccc1)oc1ccccc12 the results were DT40 TDP1 no CPT -17.7%, DT40 TDP1 CPT 0.8%, HT1080 IDH1KD tx -7.5%, KB-3-1 cytotox inactive, KB-V1 MDR tox inactive and HT1080NT lethal -4.2%.
O=C(O)C1=CC(O)[C@@H](O)C(O)C1 (some centres not stated) was read as DT40 TDP1 no CPT -1.8% and DT40 TDP1 CPT 0.2%.
For Cc1nc(C(=O)N(Cc2cc3ccc(F)cc3nc2N2CCC(O)CC2)CC2CCCO2)cs1 (configuration not stated) the results were DT40 TDP1 no CPT -25.1% and DT40 TDP1 CPT -10.8%.

Compound activity from PubChem BioAssay.
